Experimental data published in PubChem BioAssay (Tox21).
Inconclusive results are not listed. Activity calls are given as the source filed them. Unless noted, calls follow the shape of the dose curve; as a rule, active = well fitted curve in the direction sought with a large enough effect in the repeat runs; inconclusive = weak or mixed curves; inactive = flat fitted curve, though single readings scatter.

Legend:
[1] = qHTS assay to test for compound auto fluorescence at 535 nm (green) in HEK293 cells (AID 720680)
[2] = qHTS assay to test for compound auto fluorescence at 535 nm (green) in HEK293 cell free culture (AID 720682)
How it was run: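 Each library compound, or DMSO control, is added by pintool to medium alone, comprising DMEM and 10% FBS. Emission at 535 nm following 485 nm excitation is quantified against fluorescein.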

[3] = qHTS assay to test for compound auto fluorescence at 590 nm (red) in HEK293 cell free culture (AID 720683)
How it was run: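 Red-channel autofluorescence of compounds in culture medium (DMEM, 10% FBS), no cells, measured at 540/590 nm. Rose Bengal sodium is the reference fluorophore for equivalence.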

[4] = qHTS assay to test for compound auto fluorescence at 590 nm (red) in HepG2 cell free culture (AID 720684)
How it was run: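 Steps: dispense MEM/10% FBS medium, no cells; pin compound or DMSO vehicle; read red channel, Ex/Em 540/590 nm. Output given as Rose Bengal sodium equivalents.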

[5] = qHTS assay to test for compound auto fluorescence at 460 nm (blue) in HepG2 cell free culture (AID 720685)
How it was run: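 Compound (23 nL) or DMSO pinned into cell-free MEM with 10% FBS; blue fluorescence read at 405/460 nm excitation/emission, expressed as auto-fluorescence equivalency to triamterene.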

[6] = qHTS assay to test for compound auto fluorescence at 535 nm (green) in HepG2 cell free culture (AID 720686)
[7] = qHTS assay to test for compound auto fluorescence at 460 nm (blue) in HepG2 cells (AID 720687)
How it was run: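 Blue-channel autofluorescence (Ex/Em 405/460 nm, triamterene-equivalent) was measured after 1 hr compound exposure at 37 C, 5% CO2. Cells were HepG2, plated overnight at 37 C in MEM plus 10% FBS.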

[8] = qHTS assay to test for compound auto fluorescence at 460 nm (blue) in HEK293 cell free culture (AID 720681)
How it was run: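 Blue fluorescence (Ex 405/Em 460 nm, triamterene-equivalent) was read immediately after pin transfer of compound or DMSO into medium (DMEM, 10% FBS) without cells.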

[9] = molecular target: Glucocorticoid receptor (Homo sapiens) (UniProt P04150); assay: qHTS assay to identify small molecule agonists of the glucocorticoid receptor (GR) signaling pathway (AID 720691; active = well fitted activation curve with a large enough effect in the signal ratio in the repeat runs, not every such curve was filed as active; the % refers to the signal ratio)
How it was run: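 GR-bla HeLa cells (beta-lactamase reporter under glucocorticoid response element) were plated 4 h at 37 C/5% CO2, given compounds in DMSO, and incubated 18 h at 37 C. LiveBLAzer B/G FRET substrate was added for 2 h at room temperature, then fluorescence intensity read.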

[10] = molecular target: Glucocorticoid receptor (Homo sapiens) (UniProt P04150); assay: qHTS assay to identify small molecule antagonists of the glucocorticoid receptor (GR) signaling pathway (AID 720692; active = well fitted inhibition curve with a large enough effect in the signal ratio in the repeat runs, not every such curve was filed as active; the % refers to the signal ratio)
How it was run: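 GR-bla HeLa cells (beta-lactamase reporter under glucocorticoid response element) were pre-plated 4 h at 37 C, treated with compounds plus 5 nM dexamethasone (final) for 18 h, then read by LiveBLAzer B/G FRET fluorescence after 2 h.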
% is scaled to controls: 0 for no effect and ±100 for the full control effect.

Glucocorticoid receptor (Homo sapiens), sequence (P04150 whole entry, looked up): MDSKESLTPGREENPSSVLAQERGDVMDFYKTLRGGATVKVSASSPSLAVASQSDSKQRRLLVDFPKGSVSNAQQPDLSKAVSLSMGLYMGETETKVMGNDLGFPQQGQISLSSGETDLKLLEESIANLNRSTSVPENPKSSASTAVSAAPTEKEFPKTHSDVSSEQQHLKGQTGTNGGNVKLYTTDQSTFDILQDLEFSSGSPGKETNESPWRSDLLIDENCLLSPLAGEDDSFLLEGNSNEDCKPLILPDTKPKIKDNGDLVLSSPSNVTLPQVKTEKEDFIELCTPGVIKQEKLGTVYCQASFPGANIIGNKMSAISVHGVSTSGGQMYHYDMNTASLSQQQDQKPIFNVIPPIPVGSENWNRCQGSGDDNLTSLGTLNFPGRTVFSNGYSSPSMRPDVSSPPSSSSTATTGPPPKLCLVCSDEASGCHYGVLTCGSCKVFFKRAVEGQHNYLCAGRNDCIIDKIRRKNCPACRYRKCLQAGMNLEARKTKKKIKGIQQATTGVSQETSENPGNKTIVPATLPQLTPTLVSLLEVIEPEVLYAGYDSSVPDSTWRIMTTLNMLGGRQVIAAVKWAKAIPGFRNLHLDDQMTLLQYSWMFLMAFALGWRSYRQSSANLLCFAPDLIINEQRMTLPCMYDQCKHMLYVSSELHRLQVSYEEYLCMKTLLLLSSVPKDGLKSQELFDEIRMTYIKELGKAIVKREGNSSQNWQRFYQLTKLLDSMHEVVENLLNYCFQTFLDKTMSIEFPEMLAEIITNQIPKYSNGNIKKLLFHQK

O=C(Cl)c1ccccc1[N+](=O)[O-]
inactive: outcome [1] | outcome [2] | outcome [3] | outcome [4] | outcome [5] | outcome [6] | outcome [7]

NCCOCCN
inactive: outcome [1] | outcome [2] | outcome [3] | outcome [4] | outcome [5]

C=CC(=O)OCC1CCCO1 (configuration not stated)
inactive: outcome [1] | outcome [8] | outcome [2] | outcome [3] | outcome [4] | outcome [5] | outcome [7]

CN(C)CCN(C)CCO
inactive: outcome [1] | outcome [2] | outcome [3] | outcome [4] | outcome [5] | outcome [6] | outcome [7] | Potency [9]

CN(C)CCOC(=O)C(c1ccccc1)C1(O)CCCC1 (configuration not stated)
inactive: outcome [1] | outcome [8] | outcome [2] | outcome [3] | outcome [4] | outcome [5] | outcome [7] | outcome [10]

OC[C@H]1O[C@@H](O[C@@H]2[C@@H](CO)O[C@](O)(CO)[C@H]2O)[C@H](O)[C@@H](O)[C@H]1O
inactive: outcome [1] | outcome [8] | outcome [2] | outcome [3] | outcome [4] | outcome [5] | Potency [9] | outcome [10]

C=C(C)c1cccc(C(C)(C)N=C=O)c1
inactive: outcome [1] | outcome [8] | outcome [2] | outcome [3] | outcome [4] | outcome [5] | outcome [7] | Potency [9]

CO/N=C(/C(=O)N[C@@H]1C(=O)N2C(C(=O)[O-])=C(C[n+]3ccn4ncccc43)CS[C@H]12)c1nsc(N)n1
inactive: outcome [1] | outcome [8] | outcome [2] | outcome [3] | outcome [4] | outcome [5] | outcome [7] | outcome [10]

CCC/C=C(\C=O)CC
inactive: outcome [1] | outcome [2] | outcome [3] | outcome [4] | outcome [5] | outcome [6] | outcome [7] | Potency [9]

CCC(=O)CC
inactive: outcome [1] | outcome [8] | outcome [2] | outcome [3] | outcome [4] | outcome [5] | outcome [7] | Potency [9] | outcome [10]

Nc1nnnn1-c1ccccc1
inactive: outcome [1] | outcome [8] | outcome [2] | outcome [3] | outcome [4] | outcome [5] | outcome [7] | Potency [9] | outcome [10]

O=C1c2ccccc2C(=O)c2cc(Cl)ccc21
inactive: fluorescence, % of fluorescein [1] 0.0004% [at 3.72 µM] | fluorescence, % of fluorescent control [8] -0.0102% [at 3.72 µM] | activity change [2] -0.0107% [at 3.72 µM] | fluorescence, % of fluorescent control [3] -0.094% [at 3.72 µM] | fluorescence, % of Rose Bengal [4] -0.0228% [at 3.72 µM] | fluorescence, % of fluorescent control [5] -0.0625% [at 3.72 µM] | fluorescence, % of fluorescent control [7] -0.0186% [at 3.72 µM] | activation [9] -4.3% [at 6.9 µM] | activity change, negative = inhibition [10] -15.1% [at 7.04 µM]

N#Cc1ccccc1O
inactive: outcome [1] | outcome [8] | outcome [2] | outcome [3] | outcome [4] | outcome [5] | outcome [7] | Potency [9] | outcome [10]

CC(=O)C1C(=O)C=C(C)OC1=O (configuration not stated)
inactive: outcome [1] | outcome [8] | outcome [2] | outcome [3] | outcome [4] | outcome [5] | Potency [9] | outcome [10]

O=C1CCC(=O)N1Cl
inactive: outcome [1] | outcome [8] | outcome [2] | outcome [3] | outcome [4] | outcome [5] | outcome [7] | Potency [9] | outcome [10]

CC(C)CO
inactive: outcome [1] | outcome [8] | outcome [2] | outcome [3] | outcome [4] | outcome [5] | outcome [7] | Potency [9] | outcome [10]

CC1CC(=O)CC(C)(C)C1 (configuration not stated)
inactive: outcome [1] | outcome [8] | outcome [2] | outcome [3] | outcome [4] | outcome [5] | outcome [7] | outcome [10]
